Among the data in PubChem BioAssay (NCATS) are activation and Potency values, retold here.

Values joined by “and” are separate entries in the source; they are usually repeats but may differ in a detail not shown here. Identical values can stand only once. Results filed as inconclusive are left out. Values without a mark were called inactive. Active and inactive are the calls of the source. Calls come from the whole dose curve; as a rule, active = well fitted curve in the direction sought with a large enough effect; inconclusive = small, poorly fitted or top-dose-only effect, or another doubt; inactive = no such curve, though single readings can be large; an effect the other way counts as inactive or inconclusive.

Assay [1] addresses Cellular tumor antigen p53 (Homo sapiens) (UniProt P04637). The assay can be described thus: Primary qHTS for small molecule compounds that upregulate eGFP-tagged delta133p53alpha (in N-terminal) cells. (AID 2060322).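 Note: series mostly up to about 56 µM; 0% = DMSO vehicle and 100% = reference activator; nearly all actives have a fitted effect of over 75% in size.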 As to conditions: NCI-H358 eGFP-delta133p53alpha fluorescence, 24 h; activation: stronger effect = higher value. A digest of the protocol:
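NCI-H358 cells pre-induced 24 h with 10 ng/ml doxycycline to express N-terminal eGFP-delta133p53alpha, then dosed 24 h at 37C without doxycycline; fixed, Hoechst-stained, GFP intensity by laser scanning cytometry, normalized to DMSO (0%) and 57.5 uM 5-azacytidine (100%).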

In assay [2] the target is Aldehyde dehydrogenase, mitochondrial (Homo sapiens) (UniProt P05091). The assay can be described thus: qHTS for Inhibitors of the Aldehyde Dehydrogenase Family (ALDH2) Primary screen (AID 2061308).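 Note: plate controls were vehicle for no effect and reference inhibitor for full effect; nearly all actives have a fitted effect of over 55% in size.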
Assay [3] concerns the target Retinaldehyde dehydrogenase 3 (Homo sapiens) (UniProt P47895). The assay can be described thus: qHTS for Inhibitors of the Aldehyde Dehydrogenase Family (ALDH1A3) Confirmatory screens (AID 2061311). Note: nearly all actives have a fitted effect of over 60% in size. Note: potency is the fitted concentration of half-maximal effect.
For assay [4] the target is unchanged. The experiment in a line: qHTS for Inhibitors of the Aldehyde Dehydrogenase Family (ALDH1A3) Primary screen (AID 2061315). Note: potency is the fitted concentration of half-maximal effect.
Assay [5] addresses Aldehyde dehydrogenase 1A1 (Homo sapiens) (UniProt P00352). The experiment in a line: qHTS for Inhibitors of the Aldehyde Dehydrogenase Family (ALDH1A1) Confirmatory screens (AID 2061316). Note: potency is the fitted concentration of half-maximal effect; nearly all actives have a fitted effect of over 65% in size.
A short description of assay [6]: BET inhibitor-based combinations targeting novel dependencies in MECOM-rearranged (r) AML: SET-2 cell line (AID 2202231). Note: potency is the fitted concentration of half-maximal effect; nearly all actives have a fitted effect of over 35% in size. To be noted: SET-2 AML cells viability, CellTiter-Glo luminescence, 48 h; viability: stronger effect = lower value, concentration not given here. An outline of the steps:
(§1)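 Here, 11-point titrations of each agent were applied to 500 seeded cells and incubated 48 hr; CellTiter-Glo signal, scaled against DMSO and empty wells, was integrated as AUC, then Z-scored within the individual line.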

Assay [7] can be described thus: BET inhibitor-based combinations targeting novel dependencies in MECOM-rearranged (r) AML: OCI-AML3 cell line (AID 2202232). Note: potency is the fitted concentration of half-maximal effect; nearly all actives have a fitted effect of over 35% in size. To be noted: Potency: OCI-AML3 viability. An outline of the steps: as §1
Assay [8] is described as follows: BET inhibitor-based combinations targeting novel dependencies in MECOM-rearranged (r) AML: MV-4-11 cell line (AID 2202233). Note: potency is the fitted concentration of half-maximal effect; nearly all actives have a fitted effect of over 45% in size. A digest of the protocol:
(§2)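 Normalized to DMSO and empty-well controls, the luminescence data from CellTiter-Glo after 48 hr drug exposure were fitted across 11 concentrations. Reported metrics are area under the dose-response curve and its Z-transformed form.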

Assay [9] is described as follows: BET inhibitor-based combinations targeting novel dependencies in MECOM-rearranged (r) AML: HNT-34 cell line (AID 2202234). Note: potency is the fitted concentration of half-maximal effect; nearly all actives have a fitted effect of over 35% in size. A digest of the protocol: as §2
The nature of assay [10]: BET inhibitor-based combinations targeting novel dependencies in MECOM-rearranged (r) AML: UCSD-AML1 cell line (AID 2202235). Note: potency is the fitted concentration of half-maximal effect; nearly all actives have a fitted effect of over 40% in size. An outline of the steps: as §2
Assay [11] in a line: BET inhibitor-based combinations targeting novel dependencies in MECOM-rearranged (r) AML: AML-191 cell line (AID 2202236; note: potency is the fitted concentration of half-maximal effect; nearly all actives have a fitted effect of over 35% in size). A digest of the protocol: as §1
The nature of assay [12]: BET inhibitor-based combinations targeting novel dependencies in MECOM-rearranged (r) AML: AML-194 cell line (AID 2202237; note: potency is the fitted concentration of half-maximal effect; nearly all actives have a fitted effect of over 40% in size). An outline of the steps:
as §1

The target in assay [13] is Retinaldehyde dehydrogenase 3 (Homo sapiens) (UniProt P47895). The assay can be described thus: qHTS for Inhibitors of the Aldehyde Dehydrogenase Family (ALDH1A3) Validation screen (AID 2061312). Note: % is set by controls: 0 for no effect and ±100 for the full control effect; nearly all actives have a fitted effect of over 45% in size.
For assay [14], the target named is Retinal dehydrogenase 2 (Homo sapiens) (UniProt O94788). The assay can be described thus: qHTS for Inhibitors of the Aldehyde Dehydrogenase Family (ALDH1A2) Confirmation screens (AID 2061314). Note: % is set by controls: 0 for no effect and ±100 for the full control effect; nearly all actives have a fitted effect of over 65% in size.

Sequence of Cellular tumor antigen p53 (Homo sapiens) (P04637 whole entry, looked up): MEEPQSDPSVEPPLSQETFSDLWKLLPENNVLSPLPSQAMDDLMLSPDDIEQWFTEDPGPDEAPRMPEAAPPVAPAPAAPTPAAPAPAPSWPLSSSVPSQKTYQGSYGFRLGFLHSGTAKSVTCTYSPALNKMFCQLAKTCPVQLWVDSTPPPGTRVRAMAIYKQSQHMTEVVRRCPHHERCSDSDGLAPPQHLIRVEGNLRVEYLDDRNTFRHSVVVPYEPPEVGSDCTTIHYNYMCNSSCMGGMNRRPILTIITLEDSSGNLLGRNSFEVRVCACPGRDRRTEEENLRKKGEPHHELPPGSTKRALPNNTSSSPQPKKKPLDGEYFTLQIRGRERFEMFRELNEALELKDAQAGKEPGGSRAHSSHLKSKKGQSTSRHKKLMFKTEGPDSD

`O=C(/C=C/c1ccc(O)cc1)O[C@H]1[C@@H]2C=CO[C@@H](O[C@@H]3O[C@H](CO)[C@@H](O)[C@H](O)[C@H]3O)[C@@H]2[C@@]2(CO)O[C@@H]12`: in assay [1], the activation is -7.63%. Also, in [2], the Potency entry is “inactive”.
For `N#Cc1cc(F)cc(-c2nc(-c3ccccn3)no2)c1` the same measures were -12.4% and “inactive”.
With `OC[C@H]1O[C@@H](OCCc2ccccc2)[C@H](O[C@@H]2OC[C@](O)(CO)[C@H]2O)[C@@H](O)[C@@H]1O`, the activation in assay [1] is -4.58%. Further, the Potency result in assay [2] was “inactive”.
On to `C=C1CCC2(C(=O)OC3OC(CO)C(O)C(O)C3O)CCC3(C)C(=CCC4C5(C)CCC(OC6OC(CO)C(OC7OC(C)C(O)C(O)C7O)C(OC7OCC(O)C(O)C7O)C6O)C(C)(C)C5CCC43C)C2C1` (centres undefined), for which the activation in [1] was 14.3%. The Potency result in [2] is “inactive”.
For `C=C1CCC2[C@](C)(CO)CCC[C@@]2(C)[C@@H]1CCC1=CCOC1=O` (some centres undefined) the same measures were -7.14% and “inactive”.
In the case of `COc1ccc(S(=O)(=O)Nc2cccnc2Nc2ccc(O)cc2)cc1`, in assay [1], the activation is -22.5% and 22.4%. Also, in assay [2], the Potency result is “inactive”. For the same molecule, the Potency in assay [3] was 10100 nM (active); in assay [4] it was 7940 nM (active); in assay [5] it was 6340 nM (active); in assay [6], 1320 nM (active); in assay [7], 662 nM (active); in assay [8], 742 nM (active). The Potency in assay [9] was 590 nM (active); in assay [10] it was 468 nM (active); in assay [11], 468 nM (active); in [12], 662 nM (active).
For the molecule `CNC(=S)NS(=O)(=O)c1cc(CCNC(=O)c2cc(Cl)ccc2OC)ccc1OC`, the activation in assay [1] was -6.68%. Moreover, the Potency result in assay [2], in [3], in assay [13], in assay [14] and in assay [4] was “inactive” throughout. The Potency in [5] is 11300 nM (active).
